# Screening data deposited in PubChem BioAssay by National Center for Advancing Translational Sciences (NCATS).
# Glioma ERSR ind: inducers of ER stress response in human glioma cells; U87-MG GRP78 promoter luciferase reporter, 16 h; Potency, µM, for inactives: top-dose activation, hits mostly activators; actives 0.02% (n = 420,000); AID 602332; active = well fitted activation curve with a large enough effect; inconclusive = small, poorly fitted or top-dose-only effect; inactive = no such curve, though single readings can be large or run the other way; note: potency is the fitted concentration of half-maximal effect; series mostly up to about 76 µM; % of control where 0% means no effect; nearly all actives have a fitted effect of over 35% in size
#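 ERSR induction read as luciferase luminescence (Bright-Glo, 10 min at room temperature) in stably transfected human U87-MG glioma cells exposed to compounds for 16 h, using GRP78 as sensor.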
# D1 antag: human D1 dopamine receptor antagonism; P21728; HEK293 TREx D1 cells, calcium flux, dopamine EC80; hits give low values; activity change, negative = inhibition, % at 10 µM; actives 3.2% (n = 360,000); in the data active = activity change below about -30%; note: % is set by controls: 0 for no effect and ±100 for the full control effect
#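 Cells carrying a force-coupled, tetracycline-inducible human D1 receptor report calcium flux. Each well gets a 10 s baseline, compound with 180 s monitoring, then an EC80 dopamine stimulus with a second 180 s kinetic read.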
# TRHR enhancer: allosterically enhances the human TRH receptor | P34981 | TRHR cells, fluo-8 calcium fluorescence, EC20 TRH enhancement | enhancement, % at 2 µM | actives 0.66% (n = 360,000) | AID 493056; in the data active = enhancement above about 30%; note: 0% is about no effect
# Target sequence (P34981 whole entry, looked up): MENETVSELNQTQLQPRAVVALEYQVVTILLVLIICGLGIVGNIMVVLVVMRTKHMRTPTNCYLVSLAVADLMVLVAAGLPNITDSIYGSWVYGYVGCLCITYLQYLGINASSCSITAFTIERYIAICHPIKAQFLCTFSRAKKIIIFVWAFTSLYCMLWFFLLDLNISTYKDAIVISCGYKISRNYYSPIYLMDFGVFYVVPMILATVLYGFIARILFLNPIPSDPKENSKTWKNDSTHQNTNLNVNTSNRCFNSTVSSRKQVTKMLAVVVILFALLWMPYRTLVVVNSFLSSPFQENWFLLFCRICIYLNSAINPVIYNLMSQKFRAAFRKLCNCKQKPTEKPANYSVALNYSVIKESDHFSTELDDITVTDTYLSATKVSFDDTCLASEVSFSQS
#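 Enhancer read-out: after compound pinning and an initial kinetic agonist-mode read, an EC20 of TRH (10 nM final) was injected and fluo-8 calcium signal (Ex 480/Em 530) followed at 1 s/cycle for 100 cycles in TRHR-expressing cells.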
# D1 ag: activates the human D1 dopamine receptor; actives 1% (n = 360,000); P21728; activation, % at 2 µM; HEK293 T-REx D1 cells, calcium flux, agonist mode; note: 0% is about no effect
#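 Inducible HEK293 T-REx D1 cells, force-coupled to calcium signalling, were plated at 4000 cells/well with tetracycline and held overnight at 30 C. After no-wash calcium dye loading, compound-evoked calcium rise over 180 s flagged agonists.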
# TRHR ag: activates the human TRH receptor; activation, % at 2 µM; AID 493084; TRHR cells, calcium flux fluo-8, FDSS agonist mode; actives 0.18% (n = 360,000); note: 0% is about no effect
#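 TRHR-expressing cells loaded with fluo-8 calcium dye; 23 nL library compound pin-transferred, kinetic FDSS fluorescence (Ex 480/Em 530) recorded about 180 s for agonist-induced calcium release, before a 10 nM TRH EC20 addition for potentiator mode.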
# D1 potentiator: enhances dopamine response at the human D1 receptor; P21728; HEK293 TREx D1 cells, calcium flux, dopamine EC20 potentiation; potentiation, % at 10 µM; actives 0.036% (n = 360,000); AID 504651; in the data active = potentiation above about 30%; note: 0% is about no effect
# The depositor's hits bear a star; ? = inconclusive; · = not tested or not shown. Most compounds without a hit are left out; they make up all but 4% or so of the library. Cut-off read from the data, not from the text of the source, unless noted: active = activation above about 30%; inactive = the rest.
SMILES,Glioma ERSR ind,D1 antag,TRHR enhancer,D1 ag,TRHR ag,D1 potentiator
Cc1cc(C)c2c(NC(=O)CCl)nn(C)c2n1,39.8µM*,-11.9,-6.8,2.5,0.2,2.9
O=C(COc1ccccc1[N+](=O)[O-])N(Cc1ccco1)c1ccccn1,1.0%,0.5,19.6,-2.0,-0.4,-1.1
CCc1ccc(NC(=O)C2CCCN(S(=O)(=O)c3ccc4c(c3)CC(C)N4C(C)=O)C2)cc1 (configuration not stated),-2.3%,8.5,0.7,1.1,-0.2,-5.8
O=C(NCc1ccc(F)cc1)C1CCCN(C(=O)Nc2ccc(F)cc2)C1 (configuration not stated),-3.4%,-85.9*,-0.3,3.0,-0.8,-2.2
COc1cc(OC)c(/C=C/c2cc(/C=C/c3c(OC)cc(OC)cc3OC)[n+](C)c3ccccc23)c(OC)c1,-7.4%,·,·,·,·,·
CC1CCCCN1C(=O)c1ccc(COc2ccc([N+](=O)[O-])cc2)o1 (configuration not stated),-4.5%,-35.6*,16.0,15.3,-1.1,-6.9
COc1cccc(NC(=O)c2nnn(Cc3ccc(Br)cc3F)c2N)c1,0.7%,3.6,-5.0,38.7*,5.9,4.1
O=C1CC(N2CCN(c3ccc(Cl)cc3)CC2)C(=O)N1c1ccccc1 (configuration not stated),-6.0%,3.3,-5.1,7.8,1.9,-1.3
O=C(CSc1nccc(=O)[nH]1)Nc1ccc(Oc2ccccc2)cc1,0.4%,-57.0*,-3.6,2.2,0.3,-9.6
CCOc1cc(CNc2ccccc2)cc(Br)c1OCc1ccc(F)cc1,-5.1%,16.9,10.0,4.5,-0.5,-3.2
Cc1ccc(-c2cc3ccccc3nc2N2CCOCC2)cc1,-0.2%,-15.2,4.5,-2.4,-0.5,-0.4
O=C(Nc1ccc(-c2nc3ccccc3[nH]2)cc1)c1ccc(N2C(=O)CCC2=O)cc1,-5.1%,-50.2*,0.7,0.1,-0.4,-2.7
NC(=O)c1ccsc1NC(=O)COC(=O)Cc1ccsc1,-4.3%,-38.6*,-8.5,9.9,0.7,-8.0
Cc1csc(NC(=O)CSc2nc3ccccc3c3c2CCCC3)n1,0.2%,1.5,35.6*,7.2,1.6,10.0
CCOc1ccc(N(CC(=O)NC2CCCCC2C)S(=O)(=O)c2c(C)noc2C)cc1 (configuration not stated),2.2%,0.8,-0.8,0.3,0.7,-0.1
Cc1ccc(COC(=O)c2cc(S(=O)(=O)N3CCCCC3)ccc2N2CCOCC2)cc1,-0.6%,-2.6,-6.0,3.4,0.6,1.9
CN(C)c1ccc(CNC(=O)C2CCN(S(=O)(=O)c3ccc4[nH]c(=O)ccc4c3)CC2)cc1,-1.2%,-40.7*,-2.8,0.4,0.5,1.9
CN(C)/C=c1\sc2c(C#N)cc(C(=O)c3ccc(Br)cc3)n2c1=O,-0.9%,-50.7*,-5.3,-0.7,1.5,-6.0
COc1ccc(S(=O)(=O)N2CCOCC2)cc1NC(=O)Cc1sc(C)nc1-c1ccc(F)cc1,-1.6%,-14.3,-6.0,0.1,-0.4,-4.4
CCCc1ccc(Oc2c(-c3ccc(O)c(C)c3O)n[nH]c2C)cc1,-6.4%,8.0,2.1,35.3*,3.4,-3.6
S=C(Nc1ccccc1)N1N=CCC1c1ccccc1 (configuration not stated),?,·,11.8,2.1,0.0,-4.5
O=C(CN1C(=O)CSc2ccc(S(=O)(=O)N3CCCCC3)cc21)NCc1ccc(F)cc1Cl,-6.9%,-3.5,-3.6,0.7,0.4,3.5
COc1cc(OC)c(N(C)C(=O)c2sc3nc4n(c(=O)c3c2C)CCCC4)cc1Cl,-1.5%,0.6,6.3,18.5,1.0,-3.9
Cc1ccc(CNC(=O)c2nnn(CC(=O)Nc3cc(C)ccc3C)c2N)cc1,-3.3%,-10.2,-7.4,0.4,0.5,0.8
CCc1ccc(/C=N/NC(=O)C(=O)NCCCN2CCOCC2)cc1,-0.6%,-13.3,-6.5,1.9,-1.0,-1.2
CC(C)Cn1cc(C(=O)NCCCN2CCCC2=O)c2c3ccccc3n(C)c2c1=O,-3.7%,-30.4*,-0.4,-0.8,-1.0,2.3
CC(=O)Nc1ccc(-c2cc(C(=O)O)c3c(-c4ccccc4)[nH]nc3n2)cc1,-3.5%,-39.4*,-4.1,1.0,0.4,-0.1
